Screening data (PubChem)
p53ts 39C kill: cytotoxicity in p53ts cells at nonpermissive temperature. H1299-p53A138V viability at 39C, ATP luminescence, 24 h. Potency, µM (doses to about 46.1 µM), for the others: at the highest dose activity change, negative = cell killing, most hits filed as cytotoxic. 130,000 tested, 1.5% active. AID 902; note: % is set by controls: 0 for no effect and ±100 for the full control effect; nearly all actives have a fitted effect of over 55% in size
IkB signaling: suppresses IkB signaling in ABC-DLBCL reporter cells | ABC-DLBCL IkBa-CBG/CBR dual luciferase ratio, 4 h; response scale: scaled: untreated 0%, proteasome inhibitor 100% | Potency, µM (top dose mostly 57.1 µM), for inactives: at the highest dose IkBa stabilization activation | 110,000 tested, 0.04% active | AID 445; active = well fitted curve in the direction sought with a large enough effect in the signal ratio, not every such curve was filed as active; inconclusive = small, poorly fitted or top-dose-only effect, or a change in a side signal; the % refers to the signal ratio;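 note: the direction sought is a rising ratio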
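Curves were fitted separately to fusion (green), unfused (red) and ratio luminescence, then classed by r2, magnitude and activity. Cells: OCI-Ly3, 4 h compound plus doxycycline at 37C; 10 uM MG-132 defined full response.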
Imprint erasure: inducers of genomic imprint erasure in mouse ES cells; mouse ES Peg3-LacZ reporter, beta-gal luminescence, 40 h; 110,000 tested, 0.02% active; Potency, µM (top dose mostly 60.7 µM), without a hit: top-dose activity change, positive = activation, most hits filed as activators
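Gelatin-coated wells received 300 freshly trypsinized female ES cells with a Peg3LacZ-Neo reporter on the maternal allele, then incubated 40 hours at 37C. BetaGlo was added for 5 minutes at room temperature before a single luminescence read.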
p53ts 32C kill: p53ts cell cytotoxicity, permissive temperature; H1299-p53A138V at 32C, ATP luminescence viability, 24 h; Potency, µM (titrated, usually from 46.1 µM), for the others: at the highest dose activity change, negative = cytotoxicity, most hits filed as cytotoxic; 130,000 tested, 0.93% active; AID 924;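 note: 0% = DMSO and -100% = full killing by reference compound; nearly all actives have a fitted effect of over 55% in size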
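H1299-p53 A138V cells (temperature-sensitive p53) exposed 24 h to up to 46 uM compound at 32C, where p53 is wild-type in conformation. Viability read as ATP luminescence and normalised to DMSO and 100 uM tamoxifen. AC50 fitted with the Hill equation.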
* = called active by the depositor; ? = inconclusive; / = not tested or not shown; [ ] = remark or other dose. Most compounds without a hit are left out; they make up all but 1.8% or so of the library. Unless noted, calls come from the whole dose curve; as a rule, active = well fitted curve in the direction sought with a large enough effect; inconclusive = small, poorly fitted or top-dose-only effect, or another doubt; inactive = no such curve, though single readings can be large; an effect the other way counts as inactive or inconclusive. Potency is the fitted concentration of half-maximal effect.

SMILES	p53ts 39C kill	IkB signaling	Imprint erasure	p53ts 32C kill
CCOc1ccc(NC(=O)CSc2oc(-c3ccc(C)cc3)nc2S(=O)(=O)c2ccc(C)cc2)cc1	0.79µM*	-1%	-41%[10.9 µM]	13µM*
CCN(CC)c1ccc(NC(=O)Nc2cccc(C(C)=O)c2)cc1	13µM*	?	-11%	13µM*
O=C(c1ccc(N2CCOCC2)cc1)c1cccs1	7.9µM*	?	-69%	13µM*
CCOCCCNCC(O)c1ccccc1 (configuration not stated)	11%	/	/	/
N#C/C(=C\c1ccccc1)c1nc(-c2cc3cc(Br)ccc3oc2=O)cs1	12%	?	-10%[10.9 µM]	-4%
O=C(Nc1cccc(Br)c1)c1cc(-c2ccc3c(c2)OCCO3)on1	?	?	-42%[10.9 µM]	?
COc1ccc(C(=O)/C=C/c2cn(CC(O)CN(CC(C)C)CC(C)C)c3ccccc23)cc1 (configuration not stated)	-14%	-1%	-17%[10.9 µM]	-6%
CN(Cc1ccccc1)S(=O)(=O)c1ccc(C(=O)Nc2nnc(C3CC3)o2)cc1	13µM*	?	-27%	1%
CCCCNc1nc(Oc2ccc(OCC)nn2)nc(N2CCOCC2)n1	-26%	?	-14%[10.9 µM]	4%
Cc1c(C(=O)O)cnc2cc(-c3ccc(Cl)cc3)nn12	?	?	-80%	10µM*
C/C(CC(O)c1ccc2ccccc2n1)=N/O (configuration not stated)	-7%	-1%	-22%	-16%
Cc1ccc(-c2cc(C(=O)N3CCN(c4ccccc4)CC3)c3ccccc3n2)cc1C	10µM*	1%	5%[10.9 µM]	13µM*
COc1cc(O)c(C(=O)/C=C/c2ccc(OC)c(O)c2)c(OC)c1	63%	/	-37%	10µM*
CCOCc1cc(CN2CCN(c3cccc(C(F)(F)F)c3)CC2)c(O)c2ncccc12	?	?	-33%[10.9 µM]	-2%
COc1cccc(C2=CC(c3ccccc3F)n3c(nc4ccccc43)N2)c1 (configuration not stated)	10µM*	?	-15%[10.9 µM]	16µM*
O=c1c2c(nc3cc(-c4ccc(F)cc4)[nH]n13)CCCC2	10µM*	?	-81%	13µM*
Cc1cccc(-c2nc(SCC(=O)Nc3cccc(C(F)(F)F)c3)n3[nH]c(=O)cc3n2)c1	-11%	?	-5%[10.9 µM]	3%
Cc1ccc(-n2ncc(C(=O)NCc3cccs3)c2C2CCN(C(=O)OC(C)(C)C)CC2)c(C)c1	13%	?	-11%[10.9 µM]	15%
O=C(CSc1nnc(-c2ccccc2F)o1)Nc1ccccc1Cl	13µM*	8%	11%[10.9 µM]	?
O=C(Nc1noc2ccccc12)c1ccc(F)cc1	?	2%	-31%[10.9 µM]	10µM*
COc1ccc(CC(=O)Nc2cccc(C(=O)O)c2C)cc1	5%	1%	-19%	3%
OCCCSCCO	1%[9.22 µM]	1%[11.4 µM]	-4%[10.9 µM]	2%[9.22 µM]
COc1cccc(-c2nc(NC3CCNCC3)c3ccccc3n2)c1	16µM*	-2%[11.4 µM]	1%	?
Cc1c(Cl)cnc(NC(=O)COC(=O)c2ccc([N+](=O)[O-])s2)c1Cl	-9%	/	/	-29%
CCc1ccc2oc(-c3cc(N)cc(C)c3O)nc2c1	?	?	27%	?
SMILES	p53ts 39C kill	IkB signaling	Imprint erasure	p53ts 32C kill
CC1=C(C(=O)OCCOC(C)C)C(c2cc3c(cc2Br)OCO3)C2=C(CCCC2=O)N1 (configuration not stated)	3%	1%	-7%	9%
Cc1ccc(-c2cc(-c3ccccc3)no2)c(O)c1	5µM*	/	/	/
COc1cccc(NC(=O)c2oc3ccccc3c2NC(=O)c2cc3ccccc3o2)c1	?	?	-13%[10.9 µM]	-12%
Cc1ccc(CNC(=O)c2sc3nc(-c4ccccc4)cn3c2C)cc1	-22%	1%	-4%[10.9 µM]	-3%
CC(C)CNC(=O)N1CCN(S(=O)(=O)c2ccc3c(ccn3C)c2)CC1	-10%	0%	16%[10.9 µM]	-2%
CCOc1ccc(NC(=O)CSc2oc(-c3cccs3)nc2S(=O)(=O)c2ccc(Cl)cc2)cc1	13µM*	?	-27%[10.9 µM]	-23%
Brc1ccc(-c2nc(-c3ccccn3)no2)o1	6.3µM*	?	-95%	7.9µM*
O=C(NCC1CCN(Cc2cccc(Cl)c2)CC1)Nc1cc(Cl)ccc1Cl	13µM*	?	-15%[10.9 µM]	?
CC(=O)Oc1ccc2c(c1)CCC1C2CC[C@]2(C)C(OC(C)=O)CCC12 (some centres not stated)	25µM*	/	-20%	?
O=C1c2ccccc2NC(c2ccc3c(c2)OCO3)N1O (configuration not stated)	-27%	-2%	-42%	?
CCCCSCCCNC(=O)c1cn(C)c2ccc(S(=O)(=O)N3CCCCC3)cc2c1=O	16%	-2%	6%[10.9 µM]	12%
COc1ccc(CC(=O)N2CCN(c3ccccn3)CC2)cc1	12%	2%	-10%	14%
CC1CCN(C(=O)Cn2cc(SCC(=O)Nc3ccccc3)c3ccccc32)CC1	8%	0%	-13%[10.9 µM]	2%
CC(C)Nc1ncnc2c1cnn2-c1ccc(Cl)cc1	16µM*	?	-28%	13µM*
Cc1ccc(NC(=O)c2ccccc2O)cc1	10µM*	?	-65%	14µM*
Cc1cc(N)n2ncc(-c3ccccc3)c2n1	10µM*	?	3%	?
COc1ccc(Nc2nc3c(S(=O)(=O)c4ccccc4)nnn3c3ccc(Cl)cc23)cc1OC	1%	0%	-5%[10.9 µM]	-4%
COc1cccc(N2C(=O)N(c3ccccc3)C3CS(=O)(=O)CC32)c1 (configuration not stated)	-1%	/	/	4%
CCN(CC)c1ccc(C(=O)N2CCc3c([nH]c4ccccc34)C2c2ccc(F)cc2)cc1 (configuration not stated)	-1%	0%	-3%[10.9 µM]	7%
CCOC(=O)CSc1nc2c(c(=O)n1-c1ccc(OC)cc1)SCC2	1.3µM*	0%	-92%	1.3µM*
COc1cccc(C(=O)Nc2ccc(C)cc2)c1	16µM*	?	-82%	16µM*
NCCCCCCCCCCNS(=O)(=O)c1cccc2c(Cl)cccc12	16µM*	?	-24%	25µM*
COc1ccc(-c2nc3ccccc3s2)cc1O	2.5µM*	?	/	5µM*
O=C(Nc1ccc([N+](=O)[O-])cc1Cl)c1cc(Cl)ccc1O	4µM*	?	-96%	?
